# Assay results: PMC5540273 (PLoS ONE, 2017)
# System: SRMS
# Settings: concentration: 1 μM, replicates: in singlicate; n = 1
# 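Further: KINOMEscan kinase panel screen.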
row,Compound,%Inh
1,O=C(Nc1cccc(-c2nn3ccccc3c2-c2ccnc(Nc3cccc(C(F)(F)F)c3)n2)c1)c1c(F)cccc1F [GSK292658],22%
2,COC(=O)Nc1nc2ccc(Oc3ccc(NC(=O)Nc4cc(C(F)(F)F)ccc4F)cc3)cc2n1C.Cl [GW692089],0%
3,Fc1ccc(-c2ncn(C3CCNCC3)c2-c2ccnc(Oc3ccc(-c4ccccc4)cc3)n2)cc1 [SB-245391],3%
4,COc1cc(Nc2nccc(-c3c(-c4cccc(NC(=O)c5c(F)cccc5F)c4)nn4ccccc34)n2)cc(OC)c1OC [GSK323521],0%
5,O=C(Nc1cccc(-c2nn3ccccc3c2-c2ccnc(Nc3cccc(F)c3)n2)c1)c1c(F)ccc(F)c1Cl [GSK357952],28%

# System: SRPK1
# Settings: concentration: 1 μM, replicates: in singlicate; n = 1
row,Compound,%Inh
1,CCn1c(-c2nonc2N)nc2c(C#CC(C)(C)O)nc(OC[C@H](N)c3ccccc3)cc21 [GSK943949],41%
2,Cc1cccc(NC(=O)Nc2ccc(Oc3ncnc4ccn(C)c34)cc2)c1,11%
3,O=C(Nc1cccc(Oc2ccc3nc(NC(=O)C4CC4)cn3n2)c1)c1ccccc1C(F)(F)F,59%
4,O=C(Nc1ccccc1F)NC1CCN(c2ccnc(Nc3ccc(F)cc3)n2)CC1 [GSK1379800],11%
5,NCCCC(NC(=O)c1cc(Br)c(-c2ccnc3[nH]ccc23)s1)c1ccccc1.O=C(O)C(F)(F)F.O=C(O)C(F)(F)F (stereo not shown) [GSK1287544],70%
6,COc1cccc(C(=O)Nc2cccc(Oc3ccc4nc(NC(=O)C5CC5)cn4n3)c2)c1,40%
7,COC(=O)Nc1nc2cc(Oc3ccc(NC(=O)Nc4cc(C(F)(F)F)ccc4F)cn3)ccc2[nH]1.Cl.Cl [GW681170],25%
8,Cc1ccc(C(=O)Nc2ccc(Nc3ccnc4cc(-c5nccs5)ccc34)cc2O)cc1.Cl [GW494702],12%
9,CCc1ccc(-c2ccc3c(c2)-c2c(cnn2C)S(=O)(=O)N3C)cc1,0%
10,CN(C)S(=O)(=O)c1cc(-c2ccc3nccc(-c4cccc(S(N)(=O)=O)c4)c3c2)cnc1N [GSK1669921],13%
11,COc1cccc(NC(=O)NC2CCN(c3ccnc(Nc4cc(OC)c(OC)c(OC)c4)n3)C2)c1 (stereo not shown) [GSK1379763],61%
12,O=c1[nH]cc(-c2ccc(N3CCOCC3)cc2)c2sc(-c3cn[nH]c3)cc12 [GSK2276055],17%
13,COc1cc(Nc2nccc(N3CCC(NC(=O)Nc4cccc(C(C)=O)c4)C3)n2)cc(OC)c1OC (stereo not shown) [GSK1379753],50%
14,CN1CCN(CCCNc2nccc(-c3c(-c4ccc(F)cc4)nn4cc(C(F)(F)F)ccc34)n2)CC1 [GW621581],26%
15,c1ccc(-c2cnc3nccnn23)cc1 [AH20685],20%
16,Cc1ccc(C(=O)N2CC[C@@H](O)C2)cc1-n1c(C)cc(OCc2ccc(F)cc2F)c(Br)c1=O,0%
17,C[C@@H](Oc1cc(-n2cnc3cc(-c4ccnc(NCCS(C)(=O)=O)c4)ccc32)sc1C(N)=O)c1ccccc1Cl [GSK907232],84%
18,Cl.c1ccc(-c2ccc3c(Nc4ccc5[nH]ncc5c4)ccnc3c2)nc1 [GW440137],31%
19,Oc1cc(Nc2ccnc3cc(I)ccc23)ccc1F [GW552771],21%
20,Nc1n[nH]c2cnc(-c3ccccc3)cc12 [SB-642124],22%
21,COc1cc(Nc2nccc(N3CCC(NC(=O)c4cc5ccccc5s4)C3)n2)cc(OC)c1OC (stereo not shown) [GSK1379760],61%
22,C[C@@H]1CC[C@@H](C(=O)Nc2ccccc2)CN1c1cc(-c2ccc3c(N)n[nH]c3c2)nc(N)n1 [GSK2286062],25%
23,Nc1ncc(-c2cccnc2)c2scc(-c3ccc4c(c3)CCN4C(=O)Cc3ccccc3)c12 [GSK683281],32%
24,Cc1ccc(F)c(C(=O)Nc2cccc(-c3nn4ccccc4c3-c3ccnc(Nc4cccc(F)c4)n3)c2)c1F [GSK361061],15%
25,O=C(Nc1cccc(-c2nn3ncccc3c2-c2ccnc(Nc3ccccc3)n2)c1)c1c(F)cccc1F [GSK198271],32%
26,CC(C)c1nc(-c2cccc(NS(=O)(=O)c3c(F)cccc3F)c2F)c(-c2ccnc(Nc3ccc(N4CCOCC4)nc3)n2)s1 [GSK2008607],38%
